According to ChEMBL document CHEMBL1961873, “Compounds: GSK PKIS; Assays: Nanosyn kinase panel” (2012):

Experiments:
[1] = target: Sphingosine kinase 1 (Homo sapiens) (UniProt Q9NYA1); settings: at 1 µM;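 note: mean SPHK1 inhibition value reported from the GSK PKIS kinase panel screen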
[2] = target: T1, Sphingosine kinase 2 (Homo sapiens) (UniProt Q9NRA0); settings: at 0.1 µM
T1 sequence (whole entry): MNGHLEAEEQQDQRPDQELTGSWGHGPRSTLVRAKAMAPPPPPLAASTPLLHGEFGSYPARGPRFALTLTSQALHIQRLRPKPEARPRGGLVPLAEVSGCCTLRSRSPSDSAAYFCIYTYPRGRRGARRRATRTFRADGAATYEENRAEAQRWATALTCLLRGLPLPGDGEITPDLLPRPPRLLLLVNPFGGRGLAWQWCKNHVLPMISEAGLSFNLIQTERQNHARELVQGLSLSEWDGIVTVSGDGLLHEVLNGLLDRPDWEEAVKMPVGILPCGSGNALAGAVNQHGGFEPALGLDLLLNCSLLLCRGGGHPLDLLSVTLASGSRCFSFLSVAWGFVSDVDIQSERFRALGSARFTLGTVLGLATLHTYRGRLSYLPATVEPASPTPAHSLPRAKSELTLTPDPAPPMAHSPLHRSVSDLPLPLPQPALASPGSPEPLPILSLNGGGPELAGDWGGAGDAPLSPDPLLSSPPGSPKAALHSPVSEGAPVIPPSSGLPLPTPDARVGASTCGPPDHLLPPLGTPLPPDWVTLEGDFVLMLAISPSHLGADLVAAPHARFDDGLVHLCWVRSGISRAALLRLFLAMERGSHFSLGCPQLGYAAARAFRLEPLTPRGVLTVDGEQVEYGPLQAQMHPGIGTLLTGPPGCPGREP

[3] = target: T1, Sphingosine kinase 2 (Homo sapiens); settings: at 1 µM
[4] = target: Casein kinase II subunit alpha (Homo sapiens) (UniProt P68400); settings: at 0.1 µM
Casein kinase II subunit alpha (Homo sapiens), sequence (P68400 whole entry, looked up): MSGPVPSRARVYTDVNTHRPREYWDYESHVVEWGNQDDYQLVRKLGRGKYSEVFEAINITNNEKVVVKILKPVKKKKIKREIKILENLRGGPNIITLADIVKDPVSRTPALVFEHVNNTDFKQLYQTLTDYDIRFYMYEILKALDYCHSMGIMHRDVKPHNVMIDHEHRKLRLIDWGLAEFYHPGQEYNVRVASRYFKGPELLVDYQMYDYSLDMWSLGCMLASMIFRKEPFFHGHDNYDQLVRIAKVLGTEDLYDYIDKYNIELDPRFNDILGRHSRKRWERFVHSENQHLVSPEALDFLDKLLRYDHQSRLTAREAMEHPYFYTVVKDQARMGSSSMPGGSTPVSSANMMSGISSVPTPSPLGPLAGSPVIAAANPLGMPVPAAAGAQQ

[5] = target: Casein kinase II subunit alpha (Homo sapiens) (UniProt P68400); settings: at 1 µM
[6] = target: T2, Inhibitor of nuclear factor kappa-B kinase subunit alpha (Homo sapiens) (UniProt O15111); settings: at 0.1 µM
T2 sequence (whole entry): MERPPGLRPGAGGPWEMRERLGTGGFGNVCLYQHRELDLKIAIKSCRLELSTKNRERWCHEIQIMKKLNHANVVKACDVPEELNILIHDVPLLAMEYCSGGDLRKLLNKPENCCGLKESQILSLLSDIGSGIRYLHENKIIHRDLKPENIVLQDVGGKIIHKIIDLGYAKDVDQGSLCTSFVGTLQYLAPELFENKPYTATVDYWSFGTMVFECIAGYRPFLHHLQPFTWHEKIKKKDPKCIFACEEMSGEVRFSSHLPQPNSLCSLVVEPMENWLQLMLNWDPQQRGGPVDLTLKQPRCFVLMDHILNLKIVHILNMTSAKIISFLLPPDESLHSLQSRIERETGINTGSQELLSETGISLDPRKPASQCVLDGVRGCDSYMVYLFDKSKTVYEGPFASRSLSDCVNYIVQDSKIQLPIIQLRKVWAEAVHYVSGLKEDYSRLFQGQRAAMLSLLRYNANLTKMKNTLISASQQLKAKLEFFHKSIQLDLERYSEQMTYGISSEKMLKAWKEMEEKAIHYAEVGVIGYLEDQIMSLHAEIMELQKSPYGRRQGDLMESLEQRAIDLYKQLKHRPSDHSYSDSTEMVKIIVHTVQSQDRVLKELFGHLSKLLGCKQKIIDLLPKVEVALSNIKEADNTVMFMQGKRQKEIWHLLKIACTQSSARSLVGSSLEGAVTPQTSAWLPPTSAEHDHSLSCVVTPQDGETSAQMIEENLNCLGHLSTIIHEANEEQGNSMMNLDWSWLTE

[7] = target: T2, Inhibitor of nuclear factor kappa-B kinase subunit alpha (Homo sapiens); settings: at 1 µM
[8] = target: T3, Inhibitor of nuclear factor kappa-B kinase subunit beta (Homo sapiens) (UniProt O14920); settings: at 0.1 µM
T3 sequence (whole entry): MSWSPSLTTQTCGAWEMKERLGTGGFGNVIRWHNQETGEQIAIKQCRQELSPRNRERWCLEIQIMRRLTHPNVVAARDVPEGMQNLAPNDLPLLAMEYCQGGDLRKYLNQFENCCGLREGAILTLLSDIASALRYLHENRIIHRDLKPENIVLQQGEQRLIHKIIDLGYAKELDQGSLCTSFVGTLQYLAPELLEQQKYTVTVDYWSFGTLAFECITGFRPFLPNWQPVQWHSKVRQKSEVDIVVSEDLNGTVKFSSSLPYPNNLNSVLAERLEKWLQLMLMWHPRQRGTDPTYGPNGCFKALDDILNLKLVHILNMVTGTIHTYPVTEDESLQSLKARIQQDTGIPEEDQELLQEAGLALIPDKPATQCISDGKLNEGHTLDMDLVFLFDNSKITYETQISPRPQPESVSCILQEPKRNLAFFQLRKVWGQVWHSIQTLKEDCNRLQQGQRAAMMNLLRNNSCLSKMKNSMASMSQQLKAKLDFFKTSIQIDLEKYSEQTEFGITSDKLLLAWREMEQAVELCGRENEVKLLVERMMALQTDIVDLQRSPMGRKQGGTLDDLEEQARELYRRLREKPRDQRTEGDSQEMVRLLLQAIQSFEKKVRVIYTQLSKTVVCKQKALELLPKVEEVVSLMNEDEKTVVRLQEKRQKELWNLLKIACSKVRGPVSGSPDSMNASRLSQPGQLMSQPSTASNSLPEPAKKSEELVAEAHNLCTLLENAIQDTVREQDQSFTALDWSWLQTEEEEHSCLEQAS

[9] = target: T3, Inhibitor of nuclear factor kappa-B kinase subunit beta (Homo sapiens); settings: at 1 µM
[10] = target: T4, Inhibitor of nuclear factor kappa-B kinase subunit epsilon (Homo sapiens) (UniProt Q14164); settings: at 0.1 µM
T4 sequence (whole entry): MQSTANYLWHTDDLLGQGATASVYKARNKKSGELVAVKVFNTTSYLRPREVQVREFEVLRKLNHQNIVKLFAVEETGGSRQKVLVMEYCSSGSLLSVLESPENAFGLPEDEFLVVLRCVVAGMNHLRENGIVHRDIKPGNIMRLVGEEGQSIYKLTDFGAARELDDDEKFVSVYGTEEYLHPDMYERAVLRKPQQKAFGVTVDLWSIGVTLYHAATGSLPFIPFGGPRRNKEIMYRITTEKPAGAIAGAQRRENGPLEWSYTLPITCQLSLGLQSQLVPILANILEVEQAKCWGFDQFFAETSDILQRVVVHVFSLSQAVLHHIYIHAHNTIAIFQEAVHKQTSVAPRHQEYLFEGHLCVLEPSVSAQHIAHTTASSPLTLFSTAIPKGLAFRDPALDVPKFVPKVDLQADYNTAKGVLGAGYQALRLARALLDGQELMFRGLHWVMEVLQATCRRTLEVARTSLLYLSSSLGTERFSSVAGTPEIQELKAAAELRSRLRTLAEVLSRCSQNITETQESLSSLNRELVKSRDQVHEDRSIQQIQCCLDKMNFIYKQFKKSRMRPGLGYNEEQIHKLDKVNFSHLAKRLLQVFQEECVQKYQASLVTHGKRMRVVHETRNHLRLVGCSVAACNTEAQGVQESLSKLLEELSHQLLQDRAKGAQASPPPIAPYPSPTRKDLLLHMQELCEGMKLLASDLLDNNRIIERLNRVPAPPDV

[11] = target: T4, Inhibitor of nuclear factor kappa-B kinase subunit epsilon (Homo sapiens); settings: at 1 µM
[12] = target: T5, Serine/threonine-protein kinase Nek1 (Homo sapiens) (UniProt Q96PY6); settings: at 0.1 µM
T5 sequence (whole entry): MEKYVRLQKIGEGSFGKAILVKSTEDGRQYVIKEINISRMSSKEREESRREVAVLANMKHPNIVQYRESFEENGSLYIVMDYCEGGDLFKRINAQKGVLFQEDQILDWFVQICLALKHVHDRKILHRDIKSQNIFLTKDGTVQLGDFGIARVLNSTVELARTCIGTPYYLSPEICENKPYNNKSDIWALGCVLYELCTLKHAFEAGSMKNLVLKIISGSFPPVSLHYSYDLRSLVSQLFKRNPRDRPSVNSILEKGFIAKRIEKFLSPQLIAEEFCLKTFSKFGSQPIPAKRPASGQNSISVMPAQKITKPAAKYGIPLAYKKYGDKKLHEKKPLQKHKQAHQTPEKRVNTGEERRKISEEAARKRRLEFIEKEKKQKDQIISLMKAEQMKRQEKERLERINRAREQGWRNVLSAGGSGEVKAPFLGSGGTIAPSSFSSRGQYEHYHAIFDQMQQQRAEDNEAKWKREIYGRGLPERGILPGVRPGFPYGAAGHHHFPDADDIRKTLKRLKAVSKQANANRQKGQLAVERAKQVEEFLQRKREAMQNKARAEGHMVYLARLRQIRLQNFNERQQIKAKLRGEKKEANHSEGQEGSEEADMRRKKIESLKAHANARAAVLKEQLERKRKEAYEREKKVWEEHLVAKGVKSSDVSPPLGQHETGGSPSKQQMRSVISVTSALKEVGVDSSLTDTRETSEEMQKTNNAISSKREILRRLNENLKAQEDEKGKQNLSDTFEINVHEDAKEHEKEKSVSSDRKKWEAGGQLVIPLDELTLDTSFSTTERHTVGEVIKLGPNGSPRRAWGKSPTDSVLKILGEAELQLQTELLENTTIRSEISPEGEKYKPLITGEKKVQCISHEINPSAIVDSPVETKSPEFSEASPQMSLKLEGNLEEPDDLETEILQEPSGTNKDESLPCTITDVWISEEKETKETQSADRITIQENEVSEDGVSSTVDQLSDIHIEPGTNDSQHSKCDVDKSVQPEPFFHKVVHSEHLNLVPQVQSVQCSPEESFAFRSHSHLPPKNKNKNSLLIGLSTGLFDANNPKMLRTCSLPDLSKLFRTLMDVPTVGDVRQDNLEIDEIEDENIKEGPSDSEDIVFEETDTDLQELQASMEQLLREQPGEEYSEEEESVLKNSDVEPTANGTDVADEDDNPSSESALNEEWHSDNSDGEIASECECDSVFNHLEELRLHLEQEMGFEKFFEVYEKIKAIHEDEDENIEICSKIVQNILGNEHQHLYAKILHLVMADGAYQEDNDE

[13] = target: T5, Serine/threonine-protein kinase Nek1 (Homo sapiens); settings: at 1 µM
[14] = target: T6, Serine/threonine-protein kinase Nek2 (Homo sapiens) (UniProt P51955); settings: at 0.1 µM
T6 sequence (whole entry): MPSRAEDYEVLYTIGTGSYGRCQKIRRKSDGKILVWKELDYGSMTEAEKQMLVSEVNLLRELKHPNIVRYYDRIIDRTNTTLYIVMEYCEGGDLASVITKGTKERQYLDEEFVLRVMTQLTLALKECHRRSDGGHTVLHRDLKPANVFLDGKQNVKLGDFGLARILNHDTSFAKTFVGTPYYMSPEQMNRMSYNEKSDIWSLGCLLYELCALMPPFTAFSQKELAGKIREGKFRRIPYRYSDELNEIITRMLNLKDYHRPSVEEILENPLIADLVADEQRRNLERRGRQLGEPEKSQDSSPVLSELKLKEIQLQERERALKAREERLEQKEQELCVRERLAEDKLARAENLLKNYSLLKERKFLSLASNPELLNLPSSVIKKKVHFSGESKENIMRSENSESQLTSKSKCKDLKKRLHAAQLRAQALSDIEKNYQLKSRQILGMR

[15] = target: T6, Serine/threonine-protein kinase Nek2 (Homo sapiens); settings: at 1 µM
[16] = target: Serine/threonine-protein kinase Nek6 (Homo sapiens) (UniProt Q9HC98); settings: at 0.1 µM
Serine/threonine-protein kinase Nek6 (Homo sapiens), sequence (Q9HC98 whole entry): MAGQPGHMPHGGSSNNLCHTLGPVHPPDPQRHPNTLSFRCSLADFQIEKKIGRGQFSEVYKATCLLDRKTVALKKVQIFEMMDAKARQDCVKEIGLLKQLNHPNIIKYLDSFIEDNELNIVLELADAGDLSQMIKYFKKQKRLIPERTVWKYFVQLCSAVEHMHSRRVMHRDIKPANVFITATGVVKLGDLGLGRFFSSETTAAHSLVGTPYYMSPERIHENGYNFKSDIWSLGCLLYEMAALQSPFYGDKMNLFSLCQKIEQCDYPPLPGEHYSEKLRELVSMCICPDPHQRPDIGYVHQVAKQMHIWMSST

[17] = target: Serine/threonine-protein kinase Nek6 (Homo sapiens) (UniProt Q9HC98); settings: at 1 µM
[18] = target: Serine/threonine-protein kinase Nek7 (Homo sapiens) (UniProt Q8TDX7); settings: at 0.1 µM
Serine/threonine-protein kinase Nek7 (Homo sapiens), sequence (Q8TDX7 whole entry, looked up): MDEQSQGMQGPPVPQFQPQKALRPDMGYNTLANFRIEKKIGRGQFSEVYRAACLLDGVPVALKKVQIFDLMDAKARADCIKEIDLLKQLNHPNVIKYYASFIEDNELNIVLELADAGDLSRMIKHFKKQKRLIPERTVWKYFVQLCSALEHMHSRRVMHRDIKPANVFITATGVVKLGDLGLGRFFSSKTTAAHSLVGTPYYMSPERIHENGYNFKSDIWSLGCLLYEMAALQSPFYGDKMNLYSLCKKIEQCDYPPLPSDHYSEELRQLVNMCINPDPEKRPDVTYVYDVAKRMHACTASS

[19] = target: Serine/threonine-protein kinase Nek7 (Homo sapiens) (UniProt Q8TDX7); settings: at 1 µM
[20] = target: T7, Serine/threonine-protein kinase Nek9 (Homo sapiens) (UniProt Q8TD19); settings: at 0.1 µM;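 note: reported value is the mean percent inhibition of NEK9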
T7 sequence (whole entry): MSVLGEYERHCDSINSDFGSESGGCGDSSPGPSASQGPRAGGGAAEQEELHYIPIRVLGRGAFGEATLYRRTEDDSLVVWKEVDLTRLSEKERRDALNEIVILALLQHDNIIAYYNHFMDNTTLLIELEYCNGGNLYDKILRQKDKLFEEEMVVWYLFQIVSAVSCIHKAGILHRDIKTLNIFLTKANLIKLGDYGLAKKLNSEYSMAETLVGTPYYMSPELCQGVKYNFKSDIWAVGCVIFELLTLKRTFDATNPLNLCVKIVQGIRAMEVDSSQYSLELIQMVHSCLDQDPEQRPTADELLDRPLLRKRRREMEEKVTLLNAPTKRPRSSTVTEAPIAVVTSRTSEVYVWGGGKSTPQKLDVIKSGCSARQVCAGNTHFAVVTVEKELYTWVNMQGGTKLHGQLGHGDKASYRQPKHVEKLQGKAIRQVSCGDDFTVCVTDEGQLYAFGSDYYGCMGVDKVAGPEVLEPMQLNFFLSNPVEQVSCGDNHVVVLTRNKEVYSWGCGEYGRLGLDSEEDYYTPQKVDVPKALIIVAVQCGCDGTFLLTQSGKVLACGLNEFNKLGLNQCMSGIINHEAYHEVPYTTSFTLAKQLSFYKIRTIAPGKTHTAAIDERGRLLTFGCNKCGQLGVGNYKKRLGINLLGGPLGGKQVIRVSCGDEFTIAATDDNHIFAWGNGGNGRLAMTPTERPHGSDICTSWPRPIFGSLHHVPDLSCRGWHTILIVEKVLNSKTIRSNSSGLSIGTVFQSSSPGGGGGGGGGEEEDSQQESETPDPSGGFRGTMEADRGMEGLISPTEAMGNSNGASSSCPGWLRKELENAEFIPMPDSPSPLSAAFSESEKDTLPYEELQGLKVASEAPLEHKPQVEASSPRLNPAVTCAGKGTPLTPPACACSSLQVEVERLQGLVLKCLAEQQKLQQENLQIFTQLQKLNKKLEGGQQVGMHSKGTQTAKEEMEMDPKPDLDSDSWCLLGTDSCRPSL

Sphingosine kinase 1 (Homo sapiens), sequence (Q9NYA1 whole entry): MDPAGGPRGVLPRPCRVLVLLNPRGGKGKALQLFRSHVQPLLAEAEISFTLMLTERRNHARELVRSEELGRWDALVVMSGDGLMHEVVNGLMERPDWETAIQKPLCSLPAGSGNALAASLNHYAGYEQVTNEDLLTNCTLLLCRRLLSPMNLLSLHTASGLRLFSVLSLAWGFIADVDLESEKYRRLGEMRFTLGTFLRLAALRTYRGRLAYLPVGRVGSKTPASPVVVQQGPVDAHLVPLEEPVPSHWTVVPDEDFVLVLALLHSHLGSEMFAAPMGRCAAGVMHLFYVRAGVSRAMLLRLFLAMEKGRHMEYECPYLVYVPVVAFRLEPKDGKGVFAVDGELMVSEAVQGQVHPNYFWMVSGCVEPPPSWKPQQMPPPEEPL

## NC(=O)c1cccc(Nc2nccc(Nc3cccc(F)c3)n2)c1
[1]
  inhibition: 0.76%
[2]
  inhibition: 0%
[3]
  inhibition: 0.34%
[4]
  inhibition: 1.61%
[5]
  inhibition: 3.67%
[6]
  inhibition: 0.56%
[7]
  inhibition: 4.67%
[8]
  inhibition: 6.25%
[9]
  inhibition: 22.3%
[10]
  inhibition: 2.08%
[11]
  inhibition: 3.29%
[12]
  inhibition: 2.58%
[13]
  inhibition: 5.37%
[14]
  inhibition: 3.22%
[15]
  inhibition: 1.09%
[16]
  inhibition: 0.35%
[17]
  inhibition: 0.89%
[18]
  inhibition: 2.07%
[19]
  inhibition: 1.47%
[20]
  inhibition: 8.72%
